Test results from PubChem BioAssay (Tox21).
Inconclusive results are not listed. The source holds several records for some structures; these can differ, active in one and inactive in another. Active and inactive are the calls of the source. Unless noted, calls come from the whole dose curve; as a rule, active = well fitted curve in the direction sought with a large enough effect in the repeat runs; inconclusive = weak or mixed curves; inactive = no such curve, though single readings can be large; an effect the other way counts as inactive or inconclusive.

How the values were obtained:
[1] = qHTS assay to identify small molecule agonists of the estrogen receptor alpha (ER-alpha) signaling pathway in the presence of an antagonist - cell viability counter screen (AID 1259386);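 note: cells exposed to compounds for 22 h at 37 °C before the viability read; nearly all actives have a fitted effect of over 30% in size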; note: potency is the fitted concentration of half-maximal effect
How it was run: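 Read-out: CellTiter-Fluor fluorescence after 1hr reagent incubation, measured in the same wells as the luciferase readout. VM7Luc4E2 cells were exposed to 15 compound concentrations with 10.0nM ICI-182,780 for 22hr at 37C.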

[2] = target: Progesterone receptor (Homo sapiens) (UniProt P06401); test: qHTS assay to identify small molecule agonists of the progesterone receptor (PR) signaling pathway (AID 1346784; calls by dose curve; note: nearly all actives have a fitted effect of over 30% in size; note: potency is the fitted concentration of half-maximal effect)
Chain of Progesterone receptor (Homo sapiens) (P06401 whole entry, looked up): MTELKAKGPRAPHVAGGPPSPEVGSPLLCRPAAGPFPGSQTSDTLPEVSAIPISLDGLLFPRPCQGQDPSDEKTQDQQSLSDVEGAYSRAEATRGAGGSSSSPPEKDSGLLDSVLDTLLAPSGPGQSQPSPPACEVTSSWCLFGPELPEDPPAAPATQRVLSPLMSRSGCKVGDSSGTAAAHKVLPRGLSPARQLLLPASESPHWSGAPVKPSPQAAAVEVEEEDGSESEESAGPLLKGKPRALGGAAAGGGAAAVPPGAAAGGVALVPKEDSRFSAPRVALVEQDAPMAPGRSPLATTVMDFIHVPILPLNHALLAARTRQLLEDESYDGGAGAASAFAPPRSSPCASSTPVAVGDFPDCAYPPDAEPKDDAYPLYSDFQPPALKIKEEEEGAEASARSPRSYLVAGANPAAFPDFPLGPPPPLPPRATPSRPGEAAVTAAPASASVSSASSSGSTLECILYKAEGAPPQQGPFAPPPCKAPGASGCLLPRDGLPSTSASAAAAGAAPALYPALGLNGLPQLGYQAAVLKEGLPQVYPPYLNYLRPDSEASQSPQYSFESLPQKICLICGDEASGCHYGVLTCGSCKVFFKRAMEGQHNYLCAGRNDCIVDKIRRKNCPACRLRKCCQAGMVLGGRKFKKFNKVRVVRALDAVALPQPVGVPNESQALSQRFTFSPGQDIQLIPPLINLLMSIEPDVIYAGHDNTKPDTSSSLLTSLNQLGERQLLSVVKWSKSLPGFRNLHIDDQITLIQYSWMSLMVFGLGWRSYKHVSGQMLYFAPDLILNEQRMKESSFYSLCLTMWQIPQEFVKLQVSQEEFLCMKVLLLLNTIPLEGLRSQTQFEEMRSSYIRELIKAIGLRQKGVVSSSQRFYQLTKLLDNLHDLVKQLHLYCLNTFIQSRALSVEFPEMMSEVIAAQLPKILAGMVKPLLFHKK
How it was run: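 PR-UAS-bla HEK 293T cells (beta-lactamase reporter under UAS) in 2% charcoal-stripped FBS, dosed with 23 nL compound after 6 hr, incubated 16hr at 37C. LiveBLAzer B/G FRET substrate added, fluorescence read after 2 hours.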

[3] = qHTS assay to identify small molecule agonists of the progesterone receptor (PR) signaling pathway - cell viability counter screen (AID 1346799; calls by dose curve; note: nearly all actives have a fitted effect of over 45% in size; note: potency is the fitted concentration of half-maximal effect)
How it was run: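 Counter screen in the PR-UAS-bla HEK293T wells (2% charcoal-stripped FBS, 16 h compound exposure at 37 C) after the bla read. CellTiter-Glo added, 30 min at room temperature, luminescence read as cell viability.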

[4] = qHTS assay to identify small molecule antagonists of the TGF-beta/Smad signaling pathway - cell viability counter screen (AID 1346824); note: nearly all actives have a fitted effect of over 50% in size
How it was run: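 Cytotoxicity counter-screen run in the same wells as the beta-lactamase Smad reporter read: CellTiter-Glo luminescence after 30 min at room temperature. HEK 293T SBE-bla cells had 5 hr compound exposure at 37 C with TGF-beta1 (0.25 ng/mL stock).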

[5] = qHTS assay to identify small molecule agonists of the TGF-beta/Smad signaling pathway - cell viability counter screen (AID 1346829); note: top concentration of the series differs between compounds; nearly all actives have a fitted effect of over 45% in size
How it was run: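 After overnight seating at 37 C and 5% CO2, reporter cells got compounds for 5 hr and FRET substrate for 2 hr; cell viability then came from CellTiter-Glo luminescence.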

[6] = target: Thyrotropin-releasing hormone receptor (Homo sapiens) (UniProt P34981); test: qHTS assay to identify small molecule antagonists of the thyrotropin-releasing hormone receptor (TRHR) signaling pathway (AID 1346877; active = well fitted inhibition curve with a large enough effect in the repeat runs, not every such curve was filed as active; note: series mostly up to about 51 µM)
Chain of Thyrotropin-releasing hormone receptor (Homo sapiens) (P34981 whole entry, looked up): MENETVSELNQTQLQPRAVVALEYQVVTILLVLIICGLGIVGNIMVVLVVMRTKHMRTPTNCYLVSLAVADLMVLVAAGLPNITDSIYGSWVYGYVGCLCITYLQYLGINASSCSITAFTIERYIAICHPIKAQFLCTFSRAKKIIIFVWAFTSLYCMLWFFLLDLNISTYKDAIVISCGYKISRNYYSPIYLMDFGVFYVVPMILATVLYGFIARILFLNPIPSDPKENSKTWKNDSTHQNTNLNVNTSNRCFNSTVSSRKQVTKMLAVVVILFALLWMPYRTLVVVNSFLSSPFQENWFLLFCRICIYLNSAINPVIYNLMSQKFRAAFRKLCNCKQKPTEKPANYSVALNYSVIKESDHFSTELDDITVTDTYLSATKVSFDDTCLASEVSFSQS
How it was run: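 HEK293/TRHR cells, 18 h, 37 °C; Ca2+ dye 2 h; cpd 5 min RT; TRH 1 nM final; fluorescence read 3 min, 1 s intervals; 15 concs, triplicate.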

[7] = target: Thyrotropin-releasing hormone receptor (Homo sapiens) (UniProt P34981); test: qHTS assay to identify small molecule agonists of the thyrotropin-releasing hormone receptor (TRHR) signaling pathway (AID 1346891; calls by dose curve; note: series mostly up to about 58 µM)
How it was run: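 HEK293 cells expressing TRHR plated 18 h at 37 C/5% CO2, calcium dye-loaded 2 h at 37 C, then compound added (agonist mode); kinetic calcium fluorescence read 3 min at 1 s intervals; 15 concentrations in triplicate.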

[8] = target: Progesterone receptor (Homo sapiens) (UniProt P06401); test: qHTS assay to identify small molecule antagonists of the progesterone receptor (PR) signaling pathway (AID 1346795; active = well fitted inhibition curve with a large enough effect in the signal ratio in the repeat runs, not every such curve was filed as active; the % refers to the signal ratio; note: potency is the fitted concentration of half-maximal effect)
How it was run: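 PR-UAS-bla HEK293T cells with beta-lactamase reporter under UAS control, in 2% charcoal-stripped FBS, treated with compounds plus 1 nM promegestone (R5020, final) for 16 hr at 37C. Read-out: FRET beta-lactamase substrate fluorescence after 2 hr at room temperature.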

[9] = qHTS assay to identify small molecule antagonists of the progesterone receptor (PR) signaling pathway - cell viability counter screen (AID 1346798); note: nearly all actives have a fitted effect of over 50% in size; note: potency is the fitted concentration of half-maximal effect
How it was run: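 PR-UAS-bla HEK293T cells, 3,000/well in 2% charcoal-stripped FBS medium, dosed with compounds plus R5020 agonist and incubated 16 h at 37C. Viability then measured in the same wells by CellTiter-Glo luminescence after 30 min at RT.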

[10] = qHTS assay to identify small molecule agonists of the TGF-beta/Smad signaling pathway (AID 1346859; active = well fitted activation curve with a large enough effect in the signal ratio in the repeat runs, not every such curve was filed as active; the % refers to the signal ratio; note: series mostly up to about 77 µM)
How it was run: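 SBE-bla HEK293T cells plated overnight, then compound exposure for 5 h at 37 C. Beta-lactamase reporter read with LiveBLAzer B/G FRET substrate after 2 h at room temperature, fluorescence at 405 nm excitation, 460/530 nm emission.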

Measured: Potency

COc1ccc(-c2cc(C(F)F)nn2-c2ccc(S(N)(=O)=O)cc2)cc1F
inactive: [1] | [2] | [3] | [4] | [5] | [6] | [7]

O=S(=O)(O)CO
inactive: [1] | [8] | [9] | [4] | [5] | [10] | [6] | [7]

COC(=O)Nc1nc2ccc(C(=O)C3CC3)cc2[nH]1
inactive: [1] | [2] | [4] | [5] | [10]

CO[C@@H]1[C@@H](OC)[C@H](C)[C@@](O)(CC(=O)O)O[C@H]1[C@H](C)[C@H]1O[C@@]2(CC[C@@](C)([C@H]3CC[C@@](C)([C@@H]4O[C@@H]([C@H]5O[C@](C)(O)[C@H](C)C[C@@H]5C)C[C@@H]4OC4C[C@H](OC)[C@@H](OC)[C@H](C)O4)O3)O2)C[C@H](O)[C@H]1C (some centres undefined)
active: [1] 2.37 µM | [8] 10.6 µM | [9] 18.8 µM
inactive: [4] | [5] | [10] | [6] | [7]

CCN(CC)C(=O)N1CCN(C)CC1
inactive: [1] | [8] | [9] | [3] | [4] | [5] | [10]

Cc1ccc(Nc2c(F)cccc2Cl)c(CC(=O)O)c1
inactive: [1] | [2] | [4] | [5] | [10] | [6] | [7]

CC(C)Cc1ccc(CC(=O)O)cc1
inactive: [1] | [2] | [4] | [5] | [10] | [6] | [7]

O=C(O)CCCc1c[nH]c2ccccc12
inactive: [1] | [8] | [9] | [3] | [4] | [5] | [6] | [7]

Oc1ccc2c(c1)Cc1ccccc1-2
inactive: [1] | [2] | [4] | [10] | [6] | [7]

CCCCCCCC/C=C\CCCCCCCC(=O)OCCO
inactive: [1] | [8] | [9] | [3] | [4] | [5] | [10] | [6] | [7]

O=S(=O)(Cl)c1c(Cl)cccc1Cl
inactive: [1] | [8] | [9] | [3] | [4] | [5] | [10] | [6] | [7]

COC(C)(C)OC
inactive: [1] | [8] | [9] | [3] | [4] | [5] | [10] | [6] | [7]

COC(OC)OC
inactive: [1] | [8] | [9] | [3] | [4] | [5] | [10]

Nc1ccc(NC(=O)c2ccc(N)cc2)cc1
active: [3] 54.5 µM
inactive: [1] | [8] | [9] | [4] | [5] | [10] | [6] | [7]

COc1ccc2nc(S(=O)Cc3ncc(C)c(OC)c3C)[nH]c2c1 (centres undefined)
48 µM (active) and inactive: [1]
inactive: [2] | [4] | [5] | [10] | [6] | [7]

CC(C)N(C)C
inactive: [1] | [8] | [9] | [3] | [5] | [10] | [6] | [7]

Cc1c(C2(c3cc(Br)c(O)c(Br)c3C)OS(=O)(=O)c3ccccc32)cc(Br)c(O)c1Br
inactive: [2] | [5] | [10] | [6] | [7]
active: [1] 13.3 µM

CC12CC3CC(C)(C1)CC(N)(C3)C2
inactive: [1] | [8] | [9] | [3] | [4] | [5] | [10]

O=C(O)/C=C/c1ccc(O)c(O)c1
inactive: [1] | [8] | [9] | [3] | [4] | [5] | [10] | [6] | [7]

CCN(CC)CCNC(=O)c1cc(Cl)c(N)cc1OC
inactive: [1] | [8] | [9] | [3] | [4] | [5] | [10] | [6] | [7]

Nc1cccc2c(N)cccc12
inactive: [4] | [5] | [10]
active: [1] 48.6 µM | [2] 1.93 µM

C[C@@H]1C[C@H]2[C@@H]3CCC4=CC(=O)C=C[C@]4(C)[C@@]3(F)[C@@H](O)C[C@]2(C)[C@@]1(O)C(=O)COP(=O)(O)O
inactive: [1] | [2] | [3] | [4] | [5] | [10] | [6] | [7]

O=C(O)CNC(=O)c1ccccc1I
inactive: [1] | [8] | [9] | [3] | [4] | [5] | [10]

O=C1[C@@H]2[C@H]3CC[C@H](C3)[C@@H]2C(=O)N1CCCCN1CCN(c2ncccn2)CC1
inactive: [1] | [8] | [9] | [3] | [4] | [5] | [10]
